Compounds with a hit are over-represented: about 0.29% of the library has one in this group of screens.
CatB mixtures: human cathepsin B inhibition by mixtures; P07858; Purified cathepsin B, AMC dipeptide fluorescence, compound mixtures; inhibition, %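 (ten-compound pools at 5 µM per compound and 50 µM total)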; 62,000 tested, 0.06% active; AID 488; in the data active = inhibition above about 22%, passing the limit was not always enough; inconclusive = no clear call, values can overlap the other calls
CatL inh: inhibitors of human cathepsin L. AID 460. purified cathepsin L, fluorogenic substrate, fluorescence. inhibition, %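 (tested at 10 µM)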. 58,000 tested, 0.17% active; in the data active = inhibition above about 45%
Target sequence (P07711 114-288 limits assumed): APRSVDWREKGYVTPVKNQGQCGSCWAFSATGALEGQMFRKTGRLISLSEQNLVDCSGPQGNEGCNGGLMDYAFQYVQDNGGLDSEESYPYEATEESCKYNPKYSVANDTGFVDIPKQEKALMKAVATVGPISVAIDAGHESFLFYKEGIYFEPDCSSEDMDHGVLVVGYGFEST
Target sequence (P07711 292-333 limits assumed): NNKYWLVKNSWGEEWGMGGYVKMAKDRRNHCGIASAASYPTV
CatS block: human cathepsin S inhibition | 62,000 tested, 0.06% active | inhibition, %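 (tested at 5 µM per compound within 10-compound mixtures)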 | recombinant cathepsin S, AMC dipeptide fluorescence, pooled mixtures | P25774; in the data active = inhibition above about 32%, passing the limit was not always enough; inconclusive = no clear call, values can overlap the other calls
Target sequence (P25774 115-331 limits assumed): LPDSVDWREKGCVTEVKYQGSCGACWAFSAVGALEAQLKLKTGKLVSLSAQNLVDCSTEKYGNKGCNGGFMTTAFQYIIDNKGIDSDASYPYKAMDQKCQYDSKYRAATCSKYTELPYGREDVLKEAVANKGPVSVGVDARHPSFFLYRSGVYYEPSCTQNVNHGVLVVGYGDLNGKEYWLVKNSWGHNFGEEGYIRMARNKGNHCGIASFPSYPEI
CatB inh: human cathepsin B inhibition. AID 453. 63,000 tested, 0.1% active. inhibition, %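 (tested at 10 µM)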. purified cathepsin B, fluorogenic substrate, fluorescence; in the data active = inhibition above about 21%
Hits are given with their value.

For COc1ccc(CCNC(=O)C2CCN(S(=O)(=O)c3cc(OC)ccc3OC)CC2)cc1 the results were CatB mixtures inactive, CatL inh 46.1, CatS block inactive and CatB inh inactive.
`COc1ccccc1-c1cc(C(F)(F)F)nc(N2CCN(c3ccccc3)CC2)n1` gave CatB mixtures inactive, CatL inh 104.8, CatS block inactive and CatB inh inactive.
`COC(=O)Sc1nc(N2CCOCC2)c2c(c1C#N)CC(C)(C)OC2` gave CatL inh inactive and CatB inh 46.5.
For Cn1c(=O)c2c(-c3ccccc3)n(-n3cnnc3)cc2n(C)c1=O the results were CatB mixtures 50.3, CatL inh inactive, CatS block inactive and CatB inh 59.2.
Screening C=CCSc1nnc(-c2ccccc2NC(=O)CC)c(=O)[nH]1 returned CatB mixtures inactive, CatL inh inactive, CatS block inactive and CatB inh inactive.
CC(=O)Nc1ccc(S(=O)(=O)/N=C2\SCCN2S(=O)(=O)c2ccc(NC(C)=O)cc2)cc1 was read as CatB mixtures inactive, CatL inh 78.7, CatS block inactive and CatB inh inactive.
O=C(CSc1nnc(-c2ccco2)c(-c2ccco2)n1)Nc1ccccc1 was read as CatB mixtures inconclusive, CatL inh inactive, CatS block inactive and CatB inh 57.1.
Screening CC1(C)Cc2c(C#N)c(SCC(=O)c3ccccc3)nc(N3CCOCC3)c2CO1 returned CatB mixtures inactive, CatL inh inactive, CatS block inactive and CatB inh inactive.
COc1ccc(OC)c(C2C(C#N)=C(N)Oc3cc(C)n(Cc4ccccn4)c(=O)c32)c1 (centres undefined) was read as CatL inh 63.3 and CatB inh inactive.
For Nc1nonc1-c1nc2ccccc2[nH]1 the results were CatB mixtures 52.0, CatL inh inactive, CatS block inactive and CatB inh inactive.
`COc1ccc(N(CC(=O)NCc2cccc(OC)c2)S(=O)(=O)c2c(C)noc2C)cc1` gave CatB mixtures inactive, CatL inh inactive, CatS block inactive and CatB inh inactive.
CCCCN(CC)CCNC(=O)c1cc2c(=O)n(C)c3ccccc3c2n1C was read as CatB mixtures inactive, CatL inh inactive, CatS block 56.9 and CatB inh inactive.
`COc1ccc2nc(COC(=O)c3ccco3)c(C(C)=O)[n+]([O-])c2c1` gave CatB mixtures inactive, CatL inh inactive, CatS block inactive and CatB inh inactive.
For COc1cccc2c1OC1(C)CC2NC(=O)N1c1cccc(C(=O)Nc2ccc3c(c2)OCCO3)c1 (centres undefined) the results were CatB mixtures inactive, CatL inh inactive, CatS block inactive and CatB inh inactive.
Screening CCn1cc(C(=O)Nn2cnnc2)c(=O)c2ccc(C)nc21 returned CatB mixtures inactive, CatL inh inactive, CatS block inactive and CatB inh inactive.
Screening COc1ccc(-n2c(Cc3cccn3C)nnc2SCC(=O)NCc2ccccc2Cl)cc1 returned CatB mixtures inactive, CatL inh 101.4, CatS block inactive and CatB inh inactive.
Screening Cn1c(=O)c2c(-c3ccccc3)n(Cc3cccnc3)cc2n(C)c1=O returned CatB mixtures inactive, CatL inh inactive, CatS block inactive and CatB inh inactive.
For CC(C)C[C@H](N)c1nnc(S(=O)(=O)Cc2cccc(F)c2)o1 the results were CatB mixtures inactive, CatL inh 46.4, CatS block inactive and CatB inh inactive.
For CCCN(CCC)CCCNC(=O)c1cc2c(=O)n(C)c3ccccc3c2n1C the results were CatB mixtures inactive, CatL inh inactive, CatS block inactive and CatB inh inactive.
CN1CCN(S(=O)(=O)c2ccc(N3CCN(S(=O)(=O)/C=C/c4ccccc4)CC3)nc2)CC1 was read as CatB mixtures inactive, CatL inh 90.5, CatS block inactive and CatB inh inactive.
For c1ccc2c(c1)oc1c(N3CCN(Cc4ccc5c(c4)OCO5)CC3)ncnc12 the results were CatB mixtures inactive, CatL inh inactive, CatS block inactive and CatB inh inactive.
Screening CC1CCCN(C(=O)Cn2c(-c3nonc3N)nc3ccccc32)C1 (centres undefined) returned CatB mixtures inactive, CatL inh inactive, CatS block inactive and CatB inh inactive.
Screening Cc1nc(COC(=O)c2ccc(S(=O)(=O)N3CCCC3)cc2)cs1 returned CatB mixtures inactive, CatL inh inactive, CatS block inactive and CatB inh inactive.
For CCN(CC)C(=O)CSc1nnc([C@@H](N)Cc2ccccc2)o1 the results were CatB mixtures inactive, CatL inh 82.6, CatS block inactive and CatB inh inactive.
For O=C(CN1CCN(c2ncccn2)CC1)Nc1ccccc1-n1cccc1 the results were CatB mixtures inactive, CatL inh inactive, CatS block inactive and CatB inh inactive.
For CCCCOc1ccc(C2C3CN(C(=O)OCC)CC=C3C(C#N)=C(N)C2(C#N)C#N)cc1OC (centres undefined) the results were CatB mixtures inactive, CatL inh 60.5, CatS block inactive and CatB inh inactive.
For CCC(=O)Oc1oc(-c2ccccc2)nc1C=Nc1ccccc1OC the results were CatL inh inactive and CatB inh 25.9.
`Cc1ccc(C(=O)COC(=O)CNC(=O)c2ccco2)cc1` gave CatB mixtures inactive, CatL inh inactive, CatS block inactive and CatB inh inactive.
COc1cc(CN2CCC(C(=O)N3CCCC(C)C3)CC2)cc(Br)c1O (centres undefined) was read as CatB mixtures inactive, CatL inh inactive, CatS block inactive and CatB inh inactive.
For CC(=O)c1c(C)[nH]c(C(=O)OCCCCN2C(=O)c3ccccc3C2=O)c1C the results were CatB mixtures inactive, CatL inh inactive, CatS block inactive and CatB inh inactive.
For Cc1c(NC(=O)CCc2ccc(S(=O)(=O)N3CCOCC3)cc2)c(=O)n(-c2ccccc2)n1C the results were CatB mixtures inactive, CatL inh inactive, CatS block inactive and CatB inh inactive.
For CC(C)CCNC(=O)[C@H](CC(C)C)NC(=O)[C@H]1O[C@@H]1C(=O)O the results were CatB mixtures 100.3 and CatL inh 98.7.
Screening CC(C)(C)OC(=O)N[C@@H](Cc1ccccc1)c1nnc(S(=O)(=O)Cc2cccc(F)c2)o1 returned CatB mixtures inactive, CatL inh inactive, CatS block inactive and CatB inh inactive.
For COc1ccc2nc(CC(C)(C)CC(=O)O)c[n+]([O-])c2c1 the results were CatB mixtures inactive, CatL inh inactive, CatS block inactive and CatB inh 23.2.
For Cc1nnc2ccc(N3CCN(c4ccccn4)CC3)nn12 the results were CatB mixtures inactive, CatS block inactive and CatB inh 50.6.
Screening Cn1cccc1Cc1nnc(SCC(=O)NCC2CCCO2)n1-c1ccc(F)cc1 (centres undefined) returned CatB mixtures inactive, CatL inh 45.8, CatS block inactive and CatB inh inactive.
For CCOC(=O)N1CCC(NC(=O)c2cc(C)c3c(C)nn(-c4ccccc4)c3n2)CC1 the results were CatB mixtures inactive, CatL inh inactive, CatS block inactive and CatB inh inactive.
Screening CCN(CC)CCCNC(=O)c1cc2c(=O)n(C)c3ccccc3c2n1C returned CatB mixtures inactive, CatL inh inactive, CatS block inconclusive and CatB inh inactive.
CCOC(=O)c1ccc(N=Cc2nc(-c3ccccc3)oc2OC(C)=O)cc1 was read as CatB mixtures inactive, CatL inh inactive, CatS block inactive and CatB inh inactive.
